Here are results for 19 molecules from the supplement of paper PMC7669877.

Each structure is given as a SMILES string. ± gives the uncertainty stated by the source.

This assay concerns Candidatus Liberibacter solanacearum in potato hairy roots. The assay can be described thus: relative CLso titer (% of untreated control); higher = less inhibition of bacterial titer. The settings on record: 10 µM; 72 h. The procedure:
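Primary screen of ~220 Spectrum collection (MicroSource) compounds at 10 µM (0.1% DMSO) on Candidatus Liberibacter solanacearum-infected potato hairy roots in multi-well plates (Gamborg B-5 medium, vacuum infiltrated, 21 °C, dark, 72 h). CLso titer was measured by qPCR of 16S rDNA normalised to potato RPL2 (2^-ddCq), pairwise-standardised against untreated controls, averaged over two biological replicates and expressed as % of untreated.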
Consider `CCCCCCCCCCCCCCCC(=O)OC[C@@H](NC(=O)C(Cl)Cl)[C@H](O)c1ccc([N+](=O)[O-])cc1`, for which the “relative CLso titer” value stood at 79.3 ± 10%.

Take `O=C(Oc1ccccc1C(=O)O)c1ccccc1O`: the “relative CLso titer” value came to 124 ± 42%.

In the case of `Cc1onc(-c2c(Cl)cccc2Cl)c1C(=O)N[C@@H]1C(=O)N2[C@@H]1SC(C)(C)[C@@H]2C(=O)O`, the “relative CLso titer” value came to 145 ± 34%.

On to `COc1ccc(NS(=O)(=O)c2ccc(N)cc2)nn1`, for which the “relative CLso titer” value turned out to be 116.5 ± 0.47%.

For `CCn1nc(C(=O)O)c(=O)c2cc3c(cc21)OCO3`, the “relative CLso titer” value is 28.6 ± 0.62%.

Consider `CCN(CCCCOC(=O)c1ccc(OC)c(OC)c1)C(C)Cc1ccc(OC)cc1` (centres undefined), for which the “relative CLso titer” value is 94.6 ± 34%.

On to `CC(=O)Nc1nnc(S(N)(=O)=O)s1`, for which the “relative CLso titer” value was 74.1 ± 19%.

With `CC(=O)OCC(=O)[C@H]1CC[C@H]2[C@@H]3CCC4=CC(=O)CC[C@]4(C)[C@H]3CC[C@]12C`, the “relative CLso titer” value turned out to be 104 ± 18%.

Take `C[C@]12CC[C@@H]3c4ccc(O)cc4CC[C@H]3[C@@H]1CC[C@@H]2OC(=O)CCC1CCCC1`: the “relative CLso titer” value was 150 ± 44%.

Consider `CN1CCC[C@@H]1CCO[C@](C)(c1ccccc1)c1ccc(Cl)cc1`, for which the “relative CLso titer” value was determined as 44.3 ± 12%.

Consider `CO[C@@]1(NC(=O)Cc2cccs2)C(=O)N2C(C(=O)O)=C(COC(N)=O)CS[C@@H]21`, for which the “relative CLso titer” value came to 130 ± 27%.

On to `NCCCCCC(=O)O`, for which the “relative CLso titer” value was 39.2 ± 4.1%.

With `Clc1ccccc1C(c1ccccc1)(c1ccccc1)n1ccnc1`, the “relative CLso titer” value is 65.3 ± 14%.

With `CCC1(C)CC(=O)NC1=O` (centres undefined), the “relative CLso titer” value amounted to 119.65 ± 0.011%.

Consider `CCCCOc1cc(C(=O)NCCN(CC)CC)c2ccccc2n1`, for which the “relative CLso titer” value was 147 ± 76%.

Regarding `COc1ccc(O)cc1`, the “relative CLso titer” value is 173 ± 58%.

Consider `CN1CCN(C(c2ccccc2)c2ccccc2)CC1`, for which the “relative CLso titer” value came to 105 ± 31%.

For `CCOC(=O)c1cccc(N)c1`, the “relative CLso titer” value came out at 113 ± 8.9%.

On to `C[C@H]1c2cccc(O)c2C(=O)C2=C(O)[C@]3(O)C(=O)C(C(N)=O)=C(O)[C@@H](N(C)C)[C@@H]3[C@@H](O)[C@@H]21`, for which the “relative CLso titer” value is 125 ± 12%.
